# What was measured:
# Assay in all cases: DAPPL (digital affinity profiling via proximity ligation, sequencing); 10 mM Tris-HCl pH 7.5, 50 mM NaCl, 1 mM DTT, 4% glycerol, room temperature, 30 min; GST-TFs on glutathione beads, 16-mer random dsDNA library, 0.1% formaldehyde crosslink after washing; high values mean tight binding
# FEV = molecular target: T1, FEV (Homo sapiens, UniProt Q99581 1-238); conditions: protein: recombinant; tags: N-terminal GST; dsDNA, one strand shown
# T1 sequence: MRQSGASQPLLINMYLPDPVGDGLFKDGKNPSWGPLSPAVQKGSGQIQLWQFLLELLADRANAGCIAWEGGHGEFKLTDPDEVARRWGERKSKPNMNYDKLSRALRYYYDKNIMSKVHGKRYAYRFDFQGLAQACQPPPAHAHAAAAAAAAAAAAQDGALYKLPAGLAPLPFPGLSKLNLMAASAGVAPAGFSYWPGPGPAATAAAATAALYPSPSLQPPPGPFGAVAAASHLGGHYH
# Procedure, shortened: (§1)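 Sequencing on an Illumina NextSeq500 followed washing, crosslinking with 0.1% formaldehyde, proximity ligation (BsaI/T4 ligase, 1 h, 37 °C) and PCR amplification of pools that had been incubated for 30 min at room temperature with 200 nmole of a random double-stranded 16-mer DNA library in Tris/NaCl/DTT/glycerol buffer. Each pool held DNA-barcoded human transcription factors, expressed in yeast as GST fusions and captured on glutathione beads, plus a tag-only sample. Binding signal is a hexamer's read frequency for a factor divided by its frequency in the tag-only sample.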
# ETV5 = ETV5 (Homo sapiens, UniProt P41161 1-510); conditions: protein: recombinant; tags: N-terminal GST; dsDNA, one strand shown
# Procedure, shortened: as §1
# HSF1 = HSF1 (Homo sapiens, UniProt Q00613 1-529); conditions: protein: recombinant; tags: N-terminal GST; chain copies: 3; dsDNA, one strand shown
# Procedure, shortened: as §1
# ELF4 = ELF4 (Homo sapiens, UniProt Q99607 1-663); conditions: protein: recombinant; tags: N-terminal GST; dsDNA, one strand shown
# Procedure, shortened: as §1
# ELK4 = molecular target: T2, ELK4 (Homo sapiens, UniProt P28324-2 1-405); conditions: protein: recombinant; tags: N-terminal GST; dsDNA, one strand shown
# T2 sequence: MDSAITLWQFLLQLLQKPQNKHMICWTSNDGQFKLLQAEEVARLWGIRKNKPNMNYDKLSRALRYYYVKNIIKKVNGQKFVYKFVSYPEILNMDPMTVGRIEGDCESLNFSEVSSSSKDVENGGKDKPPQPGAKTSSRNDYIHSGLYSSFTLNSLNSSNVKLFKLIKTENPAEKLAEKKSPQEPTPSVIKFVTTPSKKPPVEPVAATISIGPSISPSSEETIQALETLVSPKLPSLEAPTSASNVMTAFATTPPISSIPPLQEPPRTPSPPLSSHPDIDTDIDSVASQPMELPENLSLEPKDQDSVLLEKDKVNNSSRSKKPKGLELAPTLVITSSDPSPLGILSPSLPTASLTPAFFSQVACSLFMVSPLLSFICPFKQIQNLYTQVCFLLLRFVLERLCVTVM
# Procedure, shortened: as §1
# CRX = CRX (Homo sapiens, UniProt O43186 1-299); conditions: protein: recombinant; tags: N-terminal GST; dsDNA, one strand shown
# Procedure, shortened: as §1
# ETV1 = ETV1 (Homo sapiens, UniProt P50549 1-477); conditions: protein: recombinant; tags: N-terminal GST; dsDNA, one strand shown
# Procedure, shortened: as §1
# ERF = molecular target: T3, ERF (Homo sapiens, UniProt P50548 1-548); conditions: protein: recombinant; tags: N-terminal GST; dsDNA, one strand shown
# T3 sequence: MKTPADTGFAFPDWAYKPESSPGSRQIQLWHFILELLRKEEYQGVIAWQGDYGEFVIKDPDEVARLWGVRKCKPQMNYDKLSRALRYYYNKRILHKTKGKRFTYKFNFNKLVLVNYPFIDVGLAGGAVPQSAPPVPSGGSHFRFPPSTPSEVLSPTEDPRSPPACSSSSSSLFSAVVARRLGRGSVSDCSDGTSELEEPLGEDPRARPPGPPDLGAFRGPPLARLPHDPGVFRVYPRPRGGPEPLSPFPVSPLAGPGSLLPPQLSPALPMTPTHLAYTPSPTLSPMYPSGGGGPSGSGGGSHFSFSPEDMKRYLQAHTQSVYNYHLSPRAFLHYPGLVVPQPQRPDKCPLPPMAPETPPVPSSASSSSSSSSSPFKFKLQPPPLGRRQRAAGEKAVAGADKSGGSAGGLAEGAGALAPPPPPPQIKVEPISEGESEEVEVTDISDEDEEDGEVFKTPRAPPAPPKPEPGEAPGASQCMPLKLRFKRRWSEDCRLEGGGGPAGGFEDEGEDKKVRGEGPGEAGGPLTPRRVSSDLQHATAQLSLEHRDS
# Procedure, shortened: as §1
# ETV3L = molecular target: T4, ETV3L (Homo sapiens, UniProt Q6ZN32 1-361); conditions: protein: recombinant; tags: N-terminal GST; dsDNA, one strand shown
# T4 sequence: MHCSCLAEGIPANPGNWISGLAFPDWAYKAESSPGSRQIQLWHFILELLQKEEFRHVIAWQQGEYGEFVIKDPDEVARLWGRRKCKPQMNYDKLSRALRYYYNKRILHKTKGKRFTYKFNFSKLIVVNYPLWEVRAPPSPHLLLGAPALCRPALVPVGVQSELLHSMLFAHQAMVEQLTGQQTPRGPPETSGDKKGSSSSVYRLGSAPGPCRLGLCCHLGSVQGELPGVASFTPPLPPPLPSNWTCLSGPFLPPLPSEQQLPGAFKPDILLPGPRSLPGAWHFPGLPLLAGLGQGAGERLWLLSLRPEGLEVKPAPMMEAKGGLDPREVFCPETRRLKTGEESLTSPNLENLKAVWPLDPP
# Procedure, shortened: as §1
# ETS2 = molecular target: T5, ETS2 (Homo sapiens, UniProt P15036 1-469); conditions: protein: recombinant; tags: N-terminal GST; dsDNA, one strand shown
# T5 sequence: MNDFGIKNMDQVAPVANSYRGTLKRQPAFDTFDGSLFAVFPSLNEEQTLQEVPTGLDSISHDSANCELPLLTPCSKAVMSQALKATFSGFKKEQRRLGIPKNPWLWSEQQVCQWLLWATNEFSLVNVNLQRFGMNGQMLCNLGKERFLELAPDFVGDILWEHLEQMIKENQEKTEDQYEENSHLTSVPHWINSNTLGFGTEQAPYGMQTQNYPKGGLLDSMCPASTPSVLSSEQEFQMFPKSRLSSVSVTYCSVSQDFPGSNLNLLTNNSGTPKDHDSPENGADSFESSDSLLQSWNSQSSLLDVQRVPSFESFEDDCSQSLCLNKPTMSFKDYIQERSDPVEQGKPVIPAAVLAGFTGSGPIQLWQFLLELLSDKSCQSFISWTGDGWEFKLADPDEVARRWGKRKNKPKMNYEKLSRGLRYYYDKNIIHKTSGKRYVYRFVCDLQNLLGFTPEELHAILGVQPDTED
# Procedure, shortened: as §1
# ETV7 = molecular target: T6, ETV7 (Homo sapiens, UniProt Q9Y603 1-341); conditions: protein: recombinant; tags: N-terminal GST; dsDNA, one strand shown
# T6 sequence: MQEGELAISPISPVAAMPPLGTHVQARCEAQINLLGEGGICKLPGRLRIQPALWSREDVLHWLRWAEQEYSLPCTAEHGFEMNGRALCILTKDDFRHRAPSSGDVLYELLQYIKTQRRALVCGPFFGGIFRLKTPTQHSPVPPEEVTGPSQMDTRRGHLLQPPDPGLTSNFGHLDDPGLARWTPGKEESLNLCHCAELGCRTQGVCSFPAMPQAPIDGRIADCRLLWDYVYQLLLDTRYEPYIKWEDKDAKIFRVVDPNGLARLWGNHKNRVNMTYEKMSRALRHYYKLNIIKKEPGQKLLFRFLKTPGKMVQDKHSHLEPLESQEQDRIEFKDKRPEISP
# Procedure, shortened: as §1
# ELF5 = molecular target: T7, ELF5 (Homo sapiens, UniProt Q9UKW6-2 1-255); conditions: protein: recombinant; tags: N-terminal GST; dsDNA, one strand shown
# T7 sequence: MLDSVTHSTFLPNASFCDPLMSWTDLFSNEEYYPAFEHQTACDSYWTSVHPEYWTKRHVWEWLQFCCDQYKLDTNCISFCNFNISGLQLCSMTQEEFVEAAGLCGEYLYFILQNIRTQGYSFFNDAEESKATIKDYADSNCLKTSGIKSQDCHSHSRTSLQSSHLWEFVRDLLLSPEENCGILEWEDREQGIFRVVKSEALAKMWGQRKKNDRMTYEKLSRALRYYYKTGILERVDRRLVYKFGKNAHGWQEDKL
# Procedure, shortened: as §1
# ETV3 = molecular target: T8, ETV3 (Homo sapiens, UniProt P41162-2 1-143); conditions: protein: recombinant; tags: N-terminal GST; dsDNA, one strand shown
# T8 sequence: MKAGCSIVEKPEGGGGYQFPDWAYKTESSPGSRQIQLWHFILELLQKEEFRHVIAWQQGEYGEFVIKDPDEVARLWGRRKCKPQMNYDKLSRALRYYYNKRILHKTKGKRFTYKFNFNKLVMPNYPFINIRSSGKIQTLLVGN
# Procedure, shortened: as §1
# ETV6 = ETV6 (Homo sapiens, UniProt P41212 1-452); conditions: protein: recombinant; tags: N-terminal GST; dsDNA, one strand shown
# Procedure, shortened: as §1
# ELF3 = molecular target: T9, ELF3 (Homo sapiens, UniProt P78545 1-371); conditions: protein: recombinant; tags: N-terminal GST; dsDNA, one strand shown
# T9 sequence: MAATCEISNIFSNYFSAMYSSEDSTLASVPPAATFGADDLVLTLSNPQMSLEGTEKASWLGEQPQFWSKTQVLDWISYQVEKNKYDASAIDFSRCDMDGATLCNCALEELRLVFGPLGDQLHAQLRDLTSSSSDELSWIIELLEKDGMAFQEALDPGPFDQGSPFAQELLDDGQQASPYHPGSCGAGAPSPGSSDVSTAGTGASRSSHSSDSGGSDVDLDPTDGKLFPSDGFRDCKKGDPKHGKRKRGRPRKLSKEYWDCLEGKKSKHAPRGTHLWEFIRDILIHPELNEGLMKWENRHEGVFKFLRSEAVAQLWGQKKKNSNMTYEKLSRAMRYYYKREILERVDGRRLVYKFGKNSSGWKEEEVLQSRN
# Procedure, shortened: as §1
# SPDEF = molecular target: T10, SPDEF (Homo sapiens, UniProt O95238 1-335); conditions: protein: recombinant; tags: N-terminal GST; dsDNA, one strand shown
# T10 sequence: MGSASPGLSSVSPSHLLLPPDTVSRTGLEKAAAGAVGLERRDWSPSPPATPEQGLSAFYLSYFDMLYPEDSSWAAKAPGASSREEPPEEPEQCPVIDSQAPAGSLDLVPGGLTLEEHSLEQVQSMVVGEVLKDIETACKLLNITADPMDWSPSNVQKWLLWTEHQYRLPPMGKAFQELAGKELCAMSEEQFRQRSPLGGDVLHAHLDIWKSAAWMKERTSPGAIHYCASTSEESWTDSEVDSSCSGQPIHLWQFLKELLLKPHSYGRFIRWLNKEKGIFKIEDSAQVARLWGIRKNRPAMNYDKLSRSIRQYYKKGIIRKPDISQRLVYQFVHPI
# Procedure, shortened: as §1
# Sequence of ETV1 (P50549 whole entry): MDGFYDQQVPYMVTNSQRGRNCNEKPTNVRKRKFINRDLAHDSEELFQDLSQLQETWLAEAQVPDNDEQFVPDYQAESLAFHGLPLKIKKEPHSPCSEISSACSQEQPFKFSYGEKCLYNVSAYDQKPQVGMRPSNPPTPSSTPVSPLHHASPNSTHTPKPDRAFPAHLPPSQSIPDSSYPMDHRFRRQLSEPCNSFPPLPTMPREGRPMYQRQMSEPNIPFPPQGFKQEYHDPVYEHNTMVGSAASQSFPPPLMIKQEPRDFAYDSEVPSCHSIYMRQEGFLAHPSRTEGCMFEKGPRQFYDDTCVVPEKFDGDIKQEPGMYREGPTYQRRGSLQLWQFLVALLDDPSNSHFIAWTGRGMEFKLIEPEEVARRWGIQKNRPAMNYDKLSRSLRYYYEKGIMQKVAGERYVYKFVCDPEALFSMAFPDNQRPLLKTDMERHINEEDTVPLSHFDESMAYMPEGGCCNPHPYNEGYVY
# Sequence of HSF1 (Q00613 whole entry): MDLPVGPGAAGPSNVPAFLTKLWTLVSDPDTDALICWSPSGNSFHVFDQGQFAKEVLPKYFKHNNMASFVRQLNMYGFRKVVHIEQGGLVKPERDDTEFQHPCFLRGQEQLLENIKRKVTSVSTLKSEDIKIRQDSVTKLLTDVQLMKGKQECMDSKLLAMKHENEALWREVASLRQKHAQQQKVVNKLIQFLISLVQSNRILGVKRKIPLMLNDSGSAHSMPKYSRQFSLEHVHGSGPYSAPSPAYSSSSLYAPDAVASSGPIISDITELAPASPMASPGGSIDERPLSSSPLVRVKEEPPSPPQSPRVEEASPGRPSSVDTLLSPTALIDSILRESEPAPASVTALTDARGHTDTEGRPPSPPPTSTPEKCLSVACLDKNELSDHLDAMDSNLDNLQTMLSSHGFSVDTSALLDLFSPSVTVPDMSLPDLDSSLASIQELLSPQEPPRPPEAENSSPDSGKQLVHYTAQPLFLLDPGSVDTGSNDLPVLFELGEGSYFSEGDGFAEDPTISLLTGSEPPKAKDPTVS
# Sequence of ETV6 (P41212 whole entry): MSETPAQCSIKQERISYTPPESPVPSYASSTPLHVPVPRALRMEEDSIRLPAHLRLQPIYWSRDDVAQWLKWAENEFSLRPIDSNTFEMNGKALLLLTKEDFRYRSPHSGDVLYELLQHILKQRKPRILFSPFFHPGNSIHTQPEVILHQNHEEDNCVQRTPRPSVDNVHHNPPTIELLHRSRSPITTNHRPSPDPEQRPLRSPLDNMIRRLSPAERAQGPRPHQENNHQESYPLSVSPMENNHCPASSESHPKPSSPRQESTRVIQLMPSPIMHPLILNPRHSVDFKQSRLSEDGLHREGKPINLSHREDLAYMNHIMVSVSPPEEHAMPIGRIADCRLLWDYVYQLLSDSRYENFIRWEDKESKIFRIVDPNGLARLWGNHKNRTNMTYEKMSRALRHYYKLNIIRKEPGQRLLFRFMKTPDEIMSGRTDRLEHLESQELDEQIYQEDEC
# Sequence of ETV5 (P41161 whole entry): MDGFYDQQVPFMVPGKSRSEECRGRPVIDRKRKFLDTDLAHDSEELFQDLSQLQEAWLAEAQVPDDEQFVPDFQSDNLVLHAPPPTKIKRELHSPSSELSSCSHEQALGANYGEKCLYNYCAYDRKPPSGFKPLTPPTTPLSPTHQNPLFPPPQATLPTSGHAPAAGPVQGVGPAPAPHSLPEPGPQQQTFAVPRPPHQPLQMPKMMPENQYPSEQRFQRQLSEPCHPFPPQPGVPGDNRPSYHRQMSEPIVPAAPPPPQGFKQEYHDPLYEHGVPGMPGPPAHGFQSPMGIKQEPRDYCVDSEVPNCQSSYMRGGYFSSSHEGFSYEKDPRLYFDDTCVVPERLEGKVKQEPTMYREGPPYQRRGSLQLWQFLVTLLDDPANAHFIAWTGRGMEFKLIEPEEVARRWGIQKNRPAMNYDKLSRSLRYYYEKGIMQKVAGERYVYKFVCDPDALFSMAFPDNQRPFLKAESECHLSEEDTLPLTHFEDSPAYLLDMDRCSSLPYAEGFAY
# Sequence of ELF4 (Q99607 whole entry): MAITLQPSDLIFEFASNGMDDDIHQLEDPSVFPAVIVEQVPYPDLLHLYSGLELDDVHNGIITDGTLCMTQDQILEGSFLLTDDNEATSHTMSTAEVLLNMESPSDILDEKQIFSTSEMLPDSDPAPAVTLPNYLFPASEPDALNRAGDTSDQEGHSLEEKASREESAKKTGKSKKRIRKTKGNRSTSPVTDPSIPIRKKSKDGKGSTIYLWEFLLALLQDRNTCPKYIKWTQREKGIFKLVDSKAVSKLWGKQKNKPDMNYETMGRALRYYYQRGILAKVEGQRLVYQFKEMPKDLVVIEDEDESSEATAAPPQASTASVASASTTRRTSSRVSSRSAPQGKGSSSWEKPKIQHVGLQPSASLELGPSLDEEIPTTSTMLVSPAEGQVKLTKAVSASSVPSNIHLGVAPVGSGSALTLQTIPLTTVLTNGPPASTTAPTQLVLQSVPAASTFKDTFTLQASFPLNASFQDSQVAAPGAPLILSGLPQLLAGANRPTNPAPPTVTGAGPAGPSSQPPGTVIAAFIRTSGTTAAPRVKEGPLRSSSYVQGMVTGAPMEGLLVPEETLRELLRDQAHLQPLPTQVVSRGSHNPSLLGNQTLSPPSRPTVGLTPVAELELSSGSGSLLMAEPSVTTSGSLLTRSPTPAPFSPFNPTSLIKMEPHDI
# Sequence of CRX (O43186 whole entry): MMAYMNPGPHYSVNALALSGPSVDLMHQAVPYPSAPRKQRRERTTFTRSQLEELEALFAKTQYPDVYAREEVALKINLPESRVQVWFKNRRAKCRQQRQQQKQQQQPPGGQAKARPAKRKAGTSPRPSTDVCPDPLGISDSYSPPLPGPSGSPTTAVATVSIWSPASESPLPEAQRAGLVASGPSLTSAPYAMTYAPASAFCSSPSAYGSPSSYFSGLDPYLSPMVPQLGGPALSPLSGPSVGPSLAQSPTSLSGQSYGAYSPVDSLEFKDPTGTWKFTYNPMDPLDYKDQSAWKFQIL
Sequence,binding signal (FEV),binding signal (ETV5),binding signal (HSF1),binding signal (ELF4),binding signal (ELK4),binding signal (CRX),binding signal (ETV1),binding signal (ERF),binding signal (ETV3L),binding signal (ETS2),binding signal (ETV7),binding signal (ELF5),binding signal (ETV3),binding signal (ETV6),binding signal (ELF3),binding signal (SPDEF)
AGGGCT,"1.03 fold enrichment (6-mer frequency, TF over GST control)","1.06 fold enrichment (6-mer frequency, TF over GST control)","1.03 fold enrichment (6-mer frequency, TF over GST control)","1.07 fold enrichment (6-mer frequency, TF over GST control)","1.02 fold enrichment (6-mer frequency, TF over GST control)","1.26 fold enrichment (6-mer frequency, TF over GST control)","1.11 fold enrichment (6-mer frequency, TF over GST control)","1.1 fold enrichment (6-mer frequency, TF over GST control)","1.06 fold enrichment (6-mer frequency, TF over GST control)","1.02 fold enrichment (6-mer frequency, TF over GST control)","1.12 fold enrichment (6-mer frequency, TF over GST control)","1.05 fold enrichment (6-mer frequency, TF over GST control)","1.06 fold enrichment (6-mer frequency, TF over GST control)","1.09 fold enrichment (6-mer frequency, TF over GST control)",–,–
CAAGCA,"1.13 fold enrichment (6-mer frequency, TF over GST control)","1.17 fold enrichment (6-mer frequency, TF over GST control)","1.03 fold enrichment (6-mer frequency, TF over GST control)","1.16 fold enrichment (6-mer frequency, TF over GST control)","1.14 fold enrichment (6-mer frequency, TF over GST control)",–,"1.1 fold enrichment (6-mer frequency, TF over GST control)","1.15 fold enrichment (6-mer frequency, TF over GST control)","1.17 fold enrichment (6-mer frequency, TF over GST control)","1.25 fold enrichment (6-mer frequency, TF over GST control)","1.1 fold enrichment (6-mer frequency, TF over GST control)","1.11 fold enrichment (6-mer frequency, TF over GST control)","1.16 fold enrichment (6-mer frequency, TF over GST control)","1.14 fold enrichment (6-mer frequency, TF over GST control)","1.28 fold enrichment (6-mer frequency, TF over GST control)","1.06 fold enrichment (6-mer frequency, TF over GST control)"
CGGCTA,"1.23 fold enrichment (6-mer frequency, TF over GST control)","1.19 fold enrichment (6-mer frequency, TF over GST control)","1.07 fold enrichment (6-mer frequency, TF over GST control)","1.07 fold enrichment (6-mer frequency, TF over GST control)","1.11 fold enrichment (6-mer frequency, TF over GST control)","1.18 fold enrichment (6-mer frequency, TF over GST control)","1.2 fold enrichment (6-mer frequency, TF over GST control)","1.07 fold enrichment (6-mer frequency, TF over GST control)","1.19 fold enrichment (6-mer frequency, TF over GST control)","1.07 fold enrichment (6-mer frequency, TF over GST control)","1.26 fold enrichment (6-mer frequency, TF over GST control)","1.19 fold enrichment (6-mer frequency, TF over GST control)","1.12 fold enrichment (6-mer frequency, TF over GST control)","1.27 fold enrichment (6-mer frequency, TF over GST control)","1.05 fold enrichment (6-mer frequency, TF over GST control)","1.25 fold enrichment (6-mer frequency, TF over GST control)"
